Article PMC4336329 (PLoS ONE, 2015)
About 14,000 (4.5%) of roughly 310,000 compounds showed an effect of 50% or more. Effects have a minus sign here. The sample holds strong results, similar compounds and a random draw of the others, so the mix is not that of the screen.

Target: human ether-à-go-go-related gene (hERG) potassium channel (human, UniProt Q12809)
Experiment: primary screen, population patch clamp on CHO cells stably expressing hERG; higher = less effect of the substance
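Also: peak tail current of the secondary pulse compared with the same well before compound.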

human ether-à-go-go-related gene (hERG) potassium channel, sequence (Q12809 whole entry, looked up): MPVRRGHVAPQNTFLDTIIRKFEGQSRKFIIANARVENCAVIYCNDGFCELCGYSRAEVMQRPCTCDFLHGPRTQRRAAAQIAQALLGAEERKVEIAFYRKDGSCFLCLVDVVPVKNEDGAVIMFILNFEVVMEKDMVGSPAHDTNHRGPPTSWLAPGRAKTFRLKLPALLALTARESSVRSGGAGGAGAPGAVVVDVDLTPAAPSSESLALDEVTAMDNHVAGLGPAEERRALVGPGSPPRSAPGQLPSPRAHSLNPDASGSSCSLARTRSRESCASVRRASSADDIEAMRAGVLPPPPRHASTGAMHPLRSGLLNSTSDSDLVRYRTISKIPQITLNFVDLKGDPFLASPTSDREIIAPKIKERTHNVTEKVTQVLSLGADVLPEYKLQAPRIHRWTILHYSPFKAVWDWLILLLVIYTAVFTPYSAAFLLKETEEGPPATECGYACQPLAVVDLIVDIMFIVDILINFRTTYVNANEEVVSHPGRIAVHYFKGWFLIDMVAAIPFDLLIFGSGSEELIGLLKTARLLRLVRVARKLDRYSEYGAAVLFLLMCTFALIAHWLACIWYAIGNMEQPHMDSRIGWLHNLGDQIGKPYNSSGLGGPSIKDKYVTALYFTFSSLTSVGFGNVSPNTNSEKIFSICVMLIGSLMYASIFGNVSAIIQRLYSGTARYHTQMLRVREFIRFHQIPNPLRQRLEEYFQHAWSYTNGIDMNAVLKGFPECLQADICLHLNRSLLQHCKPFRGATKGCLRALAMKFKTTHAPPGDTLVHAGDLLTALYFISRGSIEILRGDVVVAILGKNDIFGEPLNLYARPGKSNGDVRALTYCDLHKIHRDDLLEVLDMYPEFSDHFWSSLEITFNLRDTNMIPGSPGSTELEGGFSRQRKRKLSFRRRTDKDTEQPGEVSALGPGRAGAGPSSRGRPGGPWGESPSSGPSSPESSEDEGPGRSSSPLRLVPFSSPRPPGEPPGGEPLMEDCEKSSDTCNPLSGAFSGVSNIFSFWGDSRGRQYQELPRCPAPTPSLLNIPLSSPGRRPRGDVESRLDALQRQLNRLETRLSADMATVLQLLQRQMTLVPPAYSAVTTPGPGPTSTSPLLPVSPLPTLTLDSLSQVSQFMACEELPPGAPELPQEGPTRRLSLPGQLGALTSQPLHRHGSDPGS

SMILES	hERG current change (%, negative = inhibition) at 10uM [%]
CC(=O)Nc1ccc(S(=O)(=O)N(C)c2ccc(O)cc2)cc1	2.53
N#Cc1ccccc1OCC(=O)Nc1cccc(S(=O)(=O)N2CCCC2)c1	5.17
CCOc1ccccc1C(=O)Nc1cnn(Cc2ccc(F)cc2)c1	-58.8
CCOC(=O)c1ccc(NC(=O)c2ccnn2C)cc1	4.61
CN(C)CCNC(=O)c1cc2c(s1)-c1ccccc1OC2	-67.2
CC(C(=O)Nc1cccc(Br)c1)c1ccc([N+](=O)[O-])cc1 (centres unmarked)	-47.3
COc1ccccc1N(C(C)=O)C1SC(=O)N(c2ccccc2)C1=O (centres unmarked)	14
COc1ccc(NC(=O)c2nn(C34CC5CC(CC(C5)C3)C4)cc2[N+](=O)[O-])cc1	-0.0263
CC(C)COC(=O)C1C2C=CC3(CN(C4CCCC4)C(=O)C13)O2 (centres unmarked)	-15.4
Cc1ccc(-c2nnc(SCC(=O)Nc3nc4c(s3)CCCC4)n2C)cc1	6.99
COc1ccccc1NC(=O)C(=O)NCC(c1ccco1)N1CCc2ccccc21 (centres unmarked)	-1.64
Cc1cc(Nc2n[nH]c(N)c2C#N)ccc1F	-70.2
O=C(c1ccc([N+](=O)[O-])cc1)N1CCc2ccccc2C1	-44.7
COc1cc2[nH]c(=O)c(C(=O)NCCCN3CCOCC3)c(O)c2cc1OC.Cl	9.48
CCOc1ccc(S(=O)(=O)N2CCN(S(=O)(=O)c3ccc(C(C)=O)cc3)CC2)cc1	0.493
COc1ccc(-c2[nH]ncc2CN2C[C@@H]3CCC[C@H]2C3)c(F)c1	8.16
COC(=O)C1=C(c2ccc(Cl)c(C(F)(F)F)c2)C[C@@H]2CC[C@H]1N2C(=O)NCc1ccc2c(c1)OCO2	-12.9
CCC1(c2ccccc2)NC(=O)N(CC(=O)c2ccc3c(c2)OCO3)C1=O (centres unmarked)	-4.15
COc1ccc(/C=C/CN2CCC(CO)(Cc3ccccc3Cl)CC2)cc1	-79.6
COc1ccccc1S(=O)Cc1ccc(C(=O)NCc2ccccc2Cl)o1 (centres unmarked)	-19.5
CCCN1C2CCCC1CC(NC(=O)c1ccccc1F)C2 (centres unmarked)	-21.7
COc1ccccc1N1CCN(C(=O)c2nn(C)c3c2CS(=O)(=O)c2ccccc2-3)CC1	2.07
CC(C)(C)c1ccc(SCCc2ccncc2)cc1	3.48

SMILES	hERG current change (%, negative = inhibition) at 10uM [%]
CCc1cccc(NC(=O)CCCN2C(=O)C(c3ccccc3)Oc3cccnc32)c1 (centres unmarked)	-2.79
CC(=O)Nc1ccccc1NC(=O)C/C(C)=N/NC(=O)C(=O)N1CCCCC1	-13.3
COc1cccc(OC)c1C(=O)Nc1cc(C)on1	7.22
CC(C)CCN1CCN(Cc2nc3ccccc3s2)CC1CCO (centres unmarked)	-41.4
CCc1ccc(OCC(=O)N(CC)CC)cc1	-55
Cc1cc(NC(=O)COC(=O)C2CCN(C(=O)c3ccc(Cl)cc3)CC2)no1	-19.2
Cc1occc1-c1nnc(SCC(=O)Nc2nccs2)n1CCc1ccccc1	-60.3
Cc1cccc(NC(=O)CN2CCN(C(=O)C3CCN(C(=O)/C=C/c4ccccc4)CC3)CC2)c1C	-73.9
CC(C)c1csc(CN2CCC(CO)(Cc3ccccc3)CC2)n1	-9.39
Cc1ccc(N2N=C(C(=O)O)CCC2=O)cc1Cl	-45.2
O=C1OC(CO)CN1Cc1ccccc1 (centres unmarked)	12.3
CCc1cccc2c(C(=O)COC(=O)C3=NNC(=O)CC3)c[nH]c12	-51.6
CCCCCSc1cc(OC)c(CCN)cc1OC.O=C(O)/C=C\C(=O)O	-35.9
NS(=O)(=O)c1ccc(CNC(=O)CC23CC4CC(CC(C4)C2)C3)cc1	-5.69
O=C(NCc1cccnc1)C(Cl)(Cl)Cl	0.208
C=CCN(CC=C)S(=O)(=O)c1ccc(NC(=S)NC(=O)/C=C/c2ccc(C)cc2)cc1	6.12
COC(=O)c1c(NC(=O)c2ccc([N+](=O)[O-])o2)sc2c1CCN(C(C)C)C2.Cl	-25.1
Cc1[nH][nH]c(=O)c1C(c1cc(Br)ccc1O)c1c(C)[nH][nH]c1=O	12
COCc1cc(CN2CCN(CCCc3ccccc3)C(CCO)C2)ccc1OC (centres unmarked)	-66.1
CCOC(=O)c1c(NC(=S)Nc2ccccc2)sc2c1CC(C)(C)SC2	-3.74
Cc1nnc(Nc2ccc3c(c2)OCO3)c2ccccc12	-7.51
CCCCN(C)CCNC(=O)c1cc2c(-c3ccccc3F)nn(C)c2s1	-48
CCCCc1cc2c(cc1NC(=O)CN1CCCCC1)OCCO2.Cl	3.82

SMILES	hERG current change (%, negative = inhibition) at 10uM [%]
Cc1cc(C)c(C(=O)N2CCCC(N3CCN(c4ccc(F)cc4)CC3)C2)o1 (centres unmarked)	-73.6
CN1CCN(CCCNC(=O)c2cc3c(-c4ccc(Cl)cc4)nn(C)c3s2)CC1	-40.1
O=C(CN(C(=O)C1CSC(=O)C1)c1ccccc1F)NCc1ccc2c(c1)OCO2 (centres unmarked)	-12.4
C=CCn1c(SCC(=O)CC(=O)OCC)nc2cc(C(=O)N3CCC(C(N)=O)CC3)ccc2c1=O	13.7
CCOC(=O)c1ccc(NC(=O)C2C3C=CC(C3)C2C(=O)O)cc1 (centres unmarked)	4.67
Cl.ClCCN1CCN(c2ccnc3cc(Cl)ccc23)CC1	-20.8
CCc1ccccc1NC(=O)CNC(=O)CSC(=S)N1CCCC1	-3.17
Cc1ccc(-n2c(O)c(C=NCCCn3ccnc3)c(=O)[nH]c2=O)cc1	19.6
CCC(CC)N1CCN(CCc2ccccc2)C(CCO)C1 (centres unmarked)	-19
C=C(C)CSc1nnc2n(C)c(=O)c3c4c(sc3n12)CCC4	-21.6
COc1ccc(NC(=O)CN2CCC(C(=O)c3ccc(C)cc3)CC2)c(OC)c1	-29.8
O=C(C1CCN(CC2CC=CCC2)CC1)N(CCc1ccccc1)Cc1ccccc1 (centres unmarked)	-72
CCCCn1nc(C(=O)N[C@@H](CCSC)c2nc3ccccc3[nH]2)c2ccccc2c1=O	-28.7
CCCN(CCC)S(=O)(=O)c1ccc(N2CCCC2=O)c([N+](=O)[O-])c1	-19.3
CN(C)CCCn1c(=O)n(CCc2ccccc2)c(=O)c2c3c(sc21)CCCCC3	-70.4
Cc1cc2c(cc1S(=O)(=O)Nc1cccc(F)c1)n(C)c(=O)c(=O)n2C	-10.9
CCc1cc2c(s1)N(CC(=O)OC)C(=O)CN=C2c1ccccc1OC	10.7
O=C(c1ccccc1-c1nc(-c2ccccc2)no1)N1CCCC1	-4.86
CCN(CC)c1ccc(C2C(C(C)=O)C(=O)CC(C)(O)C2C(C)=O)cc1 (centres unmarked)	-13.4
COc1ccc2oc(C(=O)N3CCc4ccccc43)c(C)c2c1	15.1
O=C(NCCCc1ccccc1)c1ccc(CS(=O)Cc2ccccc2Cl)o1 (centres unmarked)	-76.2
COc1ccc(S(=O)(=O)NCCOc2ccccc2)cc1F	8.52
COc1ccc(C2C(C#N)=C(N)OC3=C2C(=O)CC(C)(C)C3)cc1Cn1nc(C)c([N+](=O)[O-])c1C (centres unmarked)	-50.6

SMILES	hERG current change (%, negative = inhibition) at 10uM [%]
O=C(NCC(c1ccco1)N1CCCC1)c1ccc(Cl)cc1 (centres unmarked)	-22.8
Cc1cc2nc(-c3ccc(SCC(=O)Nc4ccc5c(c4)OCCO5)nc3)[nH]c2cc1C	2.26
CN1CCC(OC(=O)COc2ccccc2)CC1.Cl	15.1
CCOCCCNC(=O)c1cc(Sc2nnc(C)s2)nc2ccccc12	-2.23
O=C(CCSc1nc(-c2ccco2)cc(C(F)(F)F)n1)NCC1CCCO1 (centres unmarked)	-8.69
C[N+]1=C(/C=C/Nc2ccccc2)C(C)(C)c2ccccc21.[O-][Cl+3]([O-])([O-])[O-]	-81.8
COc1ccccc1N1CCN(C(=O)c2ccccc2Oc2ccccc2)CC1	-25.7
Cl.OCCCCNCc1ccc(OCc2ccc(Cl)cc2Cl)cc1	-51.6
OCC1(CCCc2ccccc2)CCN(Cc2ccc(F)cc2)CC1	-72.9
COc1ccccc1CNC(=O)CSc1nc2ccccc2c(=O)n1CCCN1CCOCC1	-56
O=S(=O)(c1ccccc1)c1nc(-c2ccco2)oc1N1CCCCC1	-37.1
O=C(c1ccco1)N1CCN(C(c2ccc(Cl)cc2)c2nnnn2Cc2ccccc2)CC1 (centres unmarked)	-68.2
CCCN1CCN(C(=O)c2ccc3nc(CC)c(CC)nc3c2)CC1	1.54
O=C(CC1C(=O)NCCN1C(=S)Nc1ccccc1)Nc1ccc2c(c1)OCCO2 (centres unmarked)	-15.2
Cc1ccc(S(=O)(=O)N2CCCC2CNC(=O)c2ccccc2)cc1 (centres unmarked)	-9.34
Cc1nn(CCC#N)c2c1P(=S)(N1CCCC1)OC(c1ccc(F)cc1)=N2 (centres unmarked)	-7.21
Cc1ccccc1N1CCN(CC(=O)NCc2ccc(Cl)cc2)CC1	-27
CN1CCN(CC#CCOc2ccc(Cl)cc2)CC1.O=C(O)C(=O)O	-0.0359
Cc1cccc(N2CCN(S(=O)(=O)c3ccc4c(c3)NC(=O)C(C)S4)CC2)c1C (centres unmarked)	-2.54
COc1nc(NC(C)=O)nc(C)c1Br	-1.69
